Source: the supplement of paper PMC10849652
The full data set covers some 8,800 targets. This sample favours those with a hit. About 0.5% of all pairs of compound and target were hits. Values without a mark were called inactive.

How the values were obtained:
Experiment in all cases: log2 fold change, soluble protein after heating vs DMSO (PISA); higher = thermal stabilisation; K562 lysate, 10 uM; active = over 0.2 and 3.5 SD of the protein, either way, in both replicates (recomputed)
[1] = compound: CS(=O)(=O)CCNCc1ccc(-c2ccc3ncnc(Nc4ccc(OCc5cccc(F)c5)c(Cl)c4)c3c2)o1 [lapatinib]
Procedure, shortened: (§1)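 Thermal stability, expressed as log-two fold change relative to solvent controls, is given from duplicates. Crude K562 extract in PBS pH 7.4 with 1 mM MgCl2, at 1 mg/mL protein, was treated with 10 μM compound for 30 min and heated in aliquots for 3 min across 48°C-58°C. After pooling, adjustment to 0.5% NP-40 at 4°C and centrifugation at 21,000xg for 90 min, supernatant protein was measured by TMTpro 16plex LC-MS/MS with channel sums equalised.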

[2] = compound: CS(=O)(=O)N1CCN(Cc2cc3nc(-c4cccc5[nH]ncc45)nc(N4CCOCC4)c3s2)CC1 [pictilisib]
Procedure, shortened: as §1

[3] = compound: C[C@@H](Oc1cc(-c2cnn(C3CCNCC3)c2)cnc1N)c1c(Cl)ccc(F)c1Cl [crizotinib]
Procedure, shortened: as §1

[4] = compound: C[C@H](C1=CC=C(C=C1)C(=O)NC2=C3C=CNC3=NC=C2)N
Procedure, shortened: as §1

[5] = compound: C[C@H](Nc1ncnc2nc[nH]c12)c1cc2cccc(Cl)c2c(=O)n1-c1ccccc1 [duvelisib]
Procedure, shortened: as §1

[6] = compound: Cc1cc(Nc2cc(CN3CCOCC3)c3nc(C)c(Cc4ccc(Cl)cc4F)n3n2)n[nH]1 [gandotinib]
Procedure, shortened: as §1

[7] = compound: Cc1cc(Nc2cc(N3CCN(C)CC3)nc(Sc3ccc(NC(=O)C4CC4)cc3)n2)n[nH]1 [tozasertib]
Procedure, shortened: as §1

[8] = compound: Cc1ccc(-n2nc(C(C)(C)C)cc2NC(=O)Nc2ccc(OCCN3CCOCC3)c3ccccc23)cc1 [doramapimod]
Procedure, shortened: as §1

[9] = compound: Cc1ccc(NC(=O)c2ccc(CN3CC[C@H](N(C)C)C3)c(C(F)(F)F)c2)cc1Nc1nccc(-c2cncnc2)n1 [bafetinib]
Procedure, shortened: as §1

[10] = compound: Cc1cccc(CC(=O)N2CCc3c2ccc(-c2cn(C)c4ncnc(N)c24)c3F)n1
Procedure, shortened: as §1

[11] = compound: Cc1cn(-c2cc(NC(=O)c3ccc(C)c(Nc4nccc(-c5cccnc5)n4)c3)cc(C(F)(F)F)c2)cn1 [nilotinib]
Procedure, shortened: as §1

[12] = compound: Cc1nc(Nc2n[nH]c3c2CN(C(=O)N[C@H](CN(C)C)c2ccccc2)C3(C)C)c2sccc2n1
Procedure, shortened: as §1

[13] = compound: Cc1nc(Nc2ncc(C(=O)Nc3c(C)cccc3Cl)s2)cc(N2CCN(CCO)CC2)n1 [dasatinib]
Procedure, shortened: as §1

[14] = compound: Cc1ncc(-c2ccnc(Nc3ccc(S(C)(=O)=O)cc3)n2)n1C(C)C
Procedure, shortened: as §1

[15] = compound: Cn1cc(-c2ccc3c(c2)CCN3C(=O)Cc2cccc(C(F)(F)F)c2)c2c(N)ncnc21
Procedure, shortened: as §1

[16] = compound: Cn1cc(CNCC2CCN(c3ncc(C(=O)NO)cn3)CC2)c2ccccc21 [quisinostat]
Procedure, shortened: as §1

[17] = compound: Cn1cncc1[C@@](N)(c1ccc(Cl)cc1)c1ccc2c(c1)c(-c1cccc(Cl)c1)cc(=O)n2C [tipifarnib]
Procedure, shortened: as §1

[18] = compound: NC(=O)Nc1cc(-c2cccc(F)c2)sc1C(=O)N[C@H]1CCCNC1
Procedure, shortened: as §1

[19] = compound: NC(=O)c1cnc(N[C@@H]2CCCC[C@@H]2N)nc1Nc1cccc(-n2nccn2)c1
Procedure, shortened: as §1

[20] = compound: NC1(c2ccc(-c3nc4ccn5c(=O)[nH]nc5c4cc3-c3ccccc3)cc2)CCC1
Procedure, shortened: as §1

UniProt O95067, sequence (O95067 whole entry, looked up): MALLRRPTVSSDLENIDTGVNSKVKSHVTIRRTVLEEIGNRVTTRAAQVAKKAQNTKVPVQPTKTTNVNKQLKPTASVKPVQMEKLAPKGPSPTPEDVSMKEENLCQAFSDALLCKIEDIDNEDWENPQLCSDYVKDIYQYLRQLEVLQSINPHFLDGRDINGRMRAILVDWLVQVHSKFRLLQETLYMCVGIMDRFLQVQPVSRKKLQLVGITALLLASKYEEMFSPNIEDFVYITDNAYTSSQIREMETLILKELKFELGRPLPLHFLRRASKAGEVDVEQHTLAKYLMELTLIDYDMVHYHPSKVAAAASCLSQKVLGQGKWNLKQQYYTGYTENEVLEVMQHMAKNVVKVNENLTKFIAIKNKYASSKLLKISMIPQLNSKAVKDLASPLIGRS
UniProt P20248, sequence (P20248 whole entry, looked up): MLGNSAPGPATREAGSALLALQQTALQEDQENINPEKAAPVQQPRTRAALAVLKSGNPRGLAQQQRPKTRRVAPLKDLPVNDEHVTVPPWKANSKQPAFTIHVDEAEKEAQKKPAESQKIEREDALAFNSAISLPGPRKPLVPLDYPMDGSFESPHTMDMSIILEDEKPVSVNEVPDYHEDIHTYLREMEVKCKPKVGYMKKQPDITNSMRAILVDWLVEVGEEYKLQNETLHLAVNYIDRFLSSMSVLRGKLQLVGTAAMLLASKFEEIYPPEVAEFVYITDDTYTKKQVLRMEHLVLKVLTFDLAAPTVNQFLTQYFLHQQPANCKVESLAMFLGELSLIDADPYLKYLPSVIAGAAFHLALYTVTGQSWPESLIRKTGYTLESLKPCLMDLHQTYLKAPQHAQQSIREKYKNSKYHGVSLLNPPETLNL
UniProt Q96LT7, sequence (Q96LT7 whole entry, looked up): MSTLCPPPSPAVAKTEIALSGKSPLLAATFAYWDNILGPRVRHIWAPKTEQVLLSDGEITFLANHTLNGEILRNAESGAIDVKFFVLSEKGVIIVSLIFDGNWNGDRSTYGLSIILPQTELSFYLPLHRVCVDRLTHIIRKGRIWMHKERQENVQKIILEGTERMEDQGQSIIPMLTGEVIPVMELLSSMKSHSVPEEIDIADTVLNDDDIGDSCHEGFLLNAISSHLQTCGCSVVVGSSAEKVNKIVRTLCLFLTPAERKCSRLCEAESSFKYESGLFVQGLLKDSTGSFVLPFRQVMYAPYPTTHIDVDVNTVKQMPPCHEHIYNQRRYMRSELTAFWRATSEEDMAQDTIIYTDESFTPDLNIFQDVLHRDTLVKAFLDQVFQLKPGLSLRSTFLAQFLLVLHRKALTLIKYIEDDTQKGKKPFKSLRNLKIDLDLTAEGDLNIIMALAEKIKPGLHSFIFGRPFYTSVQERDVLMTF
UniProt P04632, sequence (P04632 whole entry, looked up): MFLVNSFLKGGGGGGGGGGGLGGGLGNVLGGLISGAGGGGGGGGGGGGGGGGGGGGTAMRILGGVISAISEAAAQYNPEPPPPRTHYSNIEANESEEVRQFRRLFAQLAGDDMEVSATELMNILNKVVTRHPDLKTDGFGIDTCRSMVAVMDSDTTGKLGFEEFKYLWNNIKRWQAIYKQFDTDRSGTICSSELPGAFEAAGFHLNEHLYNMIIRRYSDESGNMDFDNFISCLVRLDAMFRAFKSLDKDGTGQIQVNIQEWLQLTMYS
UniProt Q9ULG6, sequence (Q9ULG6 whole entry, looked up): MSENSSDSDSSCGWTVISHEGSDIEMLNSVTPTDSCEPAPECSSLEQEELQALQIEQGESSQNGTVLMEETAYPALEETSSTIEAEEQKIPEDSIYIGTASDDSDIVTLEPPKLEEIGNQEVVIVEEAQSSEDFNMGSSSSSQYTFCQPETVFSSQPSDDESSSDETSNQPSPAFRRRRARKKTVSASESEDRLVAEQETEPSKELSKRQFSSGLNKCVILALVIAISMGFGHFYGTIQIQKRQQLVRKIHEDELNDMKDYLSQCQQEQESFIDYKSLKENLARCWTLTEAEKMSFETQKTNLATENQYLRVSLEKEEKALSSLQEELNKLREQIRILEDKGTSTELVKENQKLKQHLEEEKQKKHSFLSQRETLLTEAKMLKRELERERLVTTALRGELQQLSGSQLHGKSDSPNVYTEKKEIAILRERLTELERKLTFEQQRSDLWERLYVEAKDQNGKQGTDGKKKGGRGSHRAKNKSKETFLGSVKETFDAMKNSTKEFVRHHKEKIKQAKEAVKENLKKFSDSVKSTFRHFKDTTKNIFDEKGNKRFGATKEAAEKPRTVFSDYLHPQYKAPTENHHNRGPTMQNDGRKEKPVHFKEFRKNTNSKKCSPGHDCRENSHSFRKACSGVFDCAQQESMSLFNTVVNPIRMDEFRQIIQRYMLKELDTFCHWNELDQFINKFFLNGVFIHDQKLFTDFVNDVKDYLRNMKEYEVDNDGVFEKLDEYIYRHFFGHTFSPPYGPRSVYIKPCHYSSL
UniProt Q8WXE1, sequence (Q8WXE1 whole entry, looked up): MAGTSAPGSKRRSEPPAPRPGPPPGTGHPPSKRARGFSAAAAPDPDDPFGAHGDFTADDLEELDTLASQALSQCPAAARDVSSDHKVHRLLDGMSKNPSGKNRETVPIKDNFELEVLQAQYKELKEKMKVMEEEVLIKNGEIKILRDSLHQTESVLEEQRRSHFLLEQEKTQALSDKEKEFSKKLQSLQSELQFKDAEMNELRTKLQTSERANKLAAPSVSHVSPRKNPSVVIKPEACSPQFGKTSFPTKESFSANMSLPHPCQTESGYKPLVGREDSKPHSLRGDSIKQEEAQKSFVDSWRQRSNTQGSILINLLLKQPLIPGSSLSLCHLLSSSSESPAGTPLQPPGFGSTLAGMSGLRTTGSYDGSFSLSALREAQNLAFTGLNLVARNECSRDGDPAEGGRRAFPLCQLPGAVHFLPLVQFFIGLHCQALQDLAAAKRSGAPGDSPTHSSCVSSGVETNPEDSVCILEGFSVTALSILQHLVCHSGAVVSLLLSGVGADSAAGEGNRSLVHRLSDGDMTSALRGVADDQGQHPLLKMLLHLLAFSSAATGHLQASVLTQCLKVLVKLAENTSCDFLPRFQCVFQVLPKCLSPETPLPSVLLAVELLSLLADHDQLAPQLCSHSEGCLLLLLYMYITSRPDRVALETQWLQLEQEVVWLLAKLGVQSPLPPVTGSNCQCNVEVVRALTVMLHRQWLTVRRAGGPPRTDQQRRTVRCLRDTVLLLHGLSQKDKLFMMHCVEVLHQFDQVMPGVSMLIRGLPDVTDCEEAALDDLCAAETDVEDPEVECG
UniProt Q6P4E1, sequence (Q6P4E1 whole entry, looked up): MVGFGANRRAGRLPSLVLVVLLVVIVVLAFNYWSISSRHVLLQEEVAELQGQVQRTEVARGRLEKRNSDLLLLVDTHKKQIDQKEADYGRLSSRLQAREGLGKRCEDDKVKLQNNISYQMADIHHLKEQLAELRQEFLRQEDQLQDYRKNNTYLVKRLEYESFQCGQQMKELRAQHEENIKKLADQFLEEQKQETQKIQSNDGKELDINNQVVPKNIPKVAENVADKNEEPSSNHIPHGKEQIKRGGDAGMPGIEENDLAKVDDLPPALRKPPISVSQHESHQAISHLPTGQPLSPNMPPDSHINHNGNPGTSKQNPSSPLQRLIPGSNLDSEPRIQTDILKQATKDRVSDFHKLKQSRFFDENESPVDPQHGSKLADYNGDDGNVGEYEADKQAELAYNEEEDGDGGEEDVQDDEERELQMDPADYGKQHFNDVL
UniProt Q13555, sequence (Q13555 whole entry, looked up): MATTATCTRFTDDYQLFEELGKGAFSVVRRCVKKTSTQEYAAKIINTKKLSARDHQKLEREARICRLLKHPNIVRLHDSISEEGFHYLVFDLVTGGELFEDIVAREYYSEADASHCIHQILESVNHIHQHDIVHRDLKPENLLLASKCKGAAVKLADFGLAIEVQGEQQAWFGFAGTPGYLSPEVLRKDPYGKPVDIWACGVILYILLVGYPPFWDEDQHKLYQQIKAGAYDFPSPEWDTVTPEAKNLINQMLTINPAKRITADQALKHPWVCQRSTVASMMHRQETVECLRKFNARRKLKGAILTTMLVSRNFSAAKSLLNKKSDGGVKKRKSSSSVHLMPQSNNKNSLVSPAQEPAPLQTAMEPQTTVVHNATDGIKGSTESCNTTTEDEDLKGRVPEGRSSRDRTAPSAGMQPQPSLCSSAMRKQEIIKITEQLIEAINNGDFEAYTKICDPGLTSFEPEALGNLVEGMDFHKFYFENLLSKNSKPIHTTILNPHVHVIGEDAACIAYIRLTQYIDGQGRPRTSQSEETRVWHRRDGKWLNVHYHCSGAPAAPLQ
UniProt Q92879, sequence (Q92879 whole entry, looked up): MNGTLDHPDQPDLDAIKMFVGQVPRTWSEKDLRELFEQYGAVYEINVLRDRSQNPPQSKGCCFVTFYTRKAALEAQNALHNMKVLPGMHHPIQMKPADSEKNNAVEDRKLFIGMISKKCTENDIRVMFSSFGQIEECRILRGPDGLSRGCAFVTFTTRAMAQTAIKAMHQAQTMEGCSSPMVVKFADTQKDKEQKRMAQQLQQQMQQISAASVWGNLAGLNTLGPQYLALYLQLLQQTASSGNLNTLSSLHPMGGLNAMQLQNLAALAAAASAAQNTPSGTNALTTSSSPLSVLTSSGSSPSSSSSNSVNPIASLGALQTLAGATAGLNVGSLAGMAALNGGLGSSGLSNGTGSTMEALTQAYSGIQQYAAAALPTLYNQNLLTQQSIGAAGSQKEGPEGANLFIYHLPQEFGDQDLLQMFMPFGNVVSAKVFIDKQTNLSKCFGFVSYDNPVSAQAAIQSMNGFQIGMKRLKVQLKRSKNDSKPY
UniProt Q14012, sequence (Q14012 whole entry, looked up): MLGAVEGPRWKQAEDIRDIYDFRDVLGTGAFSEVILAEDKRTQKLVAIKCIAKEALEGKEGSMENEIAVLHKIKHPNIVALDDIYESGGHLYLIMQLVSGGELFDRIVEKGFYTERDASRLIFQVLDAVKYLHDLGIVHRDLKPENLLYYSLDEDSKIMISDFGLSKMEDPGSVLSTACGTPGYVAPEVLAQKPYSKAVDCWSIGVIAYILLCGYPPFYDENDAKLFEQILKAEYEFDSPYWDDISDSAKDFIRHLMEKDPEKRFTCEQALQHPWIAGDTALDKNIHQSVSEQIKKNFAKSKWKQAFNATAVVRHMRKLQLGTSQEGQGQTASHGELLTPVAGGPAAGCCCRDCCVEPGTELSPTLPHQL

Target	log2 fold change [1]	log2 fold change [2]	log2 fold change [3]	log2 fold change [4]	log2 fold change [5]	log2 fold change [6]	log2 fold change [7]	log2 fold change [8]	log2 fold change [9]	log2 fold change [10]	log2 fold change [11]	log2 fold change [12]	log2 fold change [13]	log2 fold change [14]	log2 fold change [15]	log2 fold change [16]	log2 fold change [17]	log2 fold change [18]	log2 fold change [19]	log2 fold change [20]
CCPG1 isoform 5 (UniProt Q9ULG6)	0.114	-0.038	0.006	-0.036	0.006	-0.089	-0.021	0.036	0.035	0.108	0.067	0.017	0.013	0.087	0.004	-0.021	-0.033	0.029	0	-0.073
ATRIP (UniProt Q8WXE1)	-0.046	0.187	0.012	-0.034	-0.016	-0.056	0.097	0.001	-0.035	0.006	-0.014	-0.028	-0.059	0.071	0.045	-0.03	-0.049	-0.007	0.01	0.032
C9orf72 (UniProt Q96LT7)	0.061	-0.112	0.082	-0.075	-0.072	0.035	-0.196	0.03	-0.043	-0.009	0.017	-0.063	-0.025	0.073	0.001	-0.034	-0.065	-0.03	0.015	-0.014
CCNB2 (UniProt O95067)	-0.048	-0.091	-0.018	-0.016	0.032	-0.108	0.023	0.009	-0.035	0.068	-0.053	0.081	-0.016	0.21 (active)	-0.046	-0.081	-0.029	0.012	-0.038	0
BTAF1 (UniProt O14981)	0.015	-0.043	-0.041	-0.137	0.011	-0.004	0	0.046	-0.056	0.093	-0.005	0.018	-0.028	0.007	0.008	-0.015	-0.011	0.033	0.016	0.004
CAPNS1 (UniProt P04632)	0.064	0.024	0.047	-0.21	-0.015	0.15	-0.042	0.079	0.016	0.005	-0.007	0.027	0.035	-0.002	-0.014	0.078	0.017	-0.077	-0.05	0.01
CASC4 (UniProt Q6P4E1)	-0.038	0.069	0.019	-0.088	0.051	0.016	0.067	0.057	-0.045	0.02	-0.072	-0.006	0.037	0.053	0.029	0.021	-0.033	-0.024	0.035	-0.011
AURKAIP1 (UniProt Q9NWT8)	-0.001	0.051	0.021	-0.017	0.012	-0.03	0.028	-0.039	-0.029	-0.04	-0.072	-0.019	0	0	-0.058	-0.02	-0.041	0.055	0.042	-0.071
CALM2 (UniProt P0DP24)	-0.038	-0.128	0.027	-0.252	0.086	0.068	0.025	-0.064	-0.171	0.187	-0.009	0.014	-0.013	0.022	-0.001	-0.178	0.016	-0.053	-0.014	-0.06
CELF1 isoform 4 (UniProt Q92879)	0.011	0.023	0.032	0.021	-0.036	-0.028	0.019	-0.605 (active)	-0.09	-0.018	-0.022	0.042	-0.025	0	0	0.021	-0.013	0.037	0.033	0.067
CHD1L (UniProt Q86WJ1)	-0.037	-0.045	-0.115	-0.011	0.013	-0.062	0.052	0.128	-0.055	0.038	-0.01	-0.012	-0.024	0	0.024	-0.114	0.032	0.111	0.028	-0.039
BUD23 isoform 3 (UniProt O43709)	0.052	-0.017	0.07	-0.305 (active)	0.025	0.136	-0.073	-0.035	-0.088	0.152	-0.003	-0.008	0.035	-0.084	0.035	0.009	0.015	0.035	-0.076	-0.017
CCNA2 (UniProt P20248)	-0.004	-0.029	-0.035	-0.092	0.019	0.091	-0.073	0.059	0.027	0.049	-0.014	0.064	0.04	0.234 (active)	-0.051	-0.086	-0.015	0.005	0.063	-0.021
CAMK1 (UniProt Q14012)	-0.037	-0.058	-0.078	-0.145	-0.042	0.187	0.05	-0.006	-0.047	0.314 (active)	-0.086	0.04	0.021	0.064	0.008	-0.12	-0.071	0.194	0.018	-0.023
CAMK2G isoform 8 (UniProt Q13555)	-0.013	-0.008	-0.177	-0.053	-0.083	0.085	-0.037	-0.049	0.001	-0.07	-0.007	0.518 (active)	-0.034	0.039	-0.062	-0.125	-0.005	0.219	0.019	-0.125
CES2 isoform 4 (UniProt O00748)	0.027	0.32	0.079	-0.003	0.021	0.016	0	0.015	0.154	0.036	-0.073	-0.115	0.065	0.098	-0.087	-0.042	0.05	-0.029	0.033	0.001
